Reference: PubChem BioAssay AID1159580 (chemical genetic matrix, 2015)
About 2,000 (36%) of roughly 5,500 compounds were called active. Inconclusive results (about 18%) are left out. No stated cut-off is given here; in the data, active means normalized growth mostly below about 0.91 (no sharp cut-off); inconclusive means no clear call, values can overlap the other calls; inactive means mostly above about 0.92. This is one part of the list.

Assay: chemical genetic growth profiling, strain panel (AID 1159580);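 further: tested at 20 µM; growth read once vehicle control cultures reached saturation at 30 °C; 1 = growth at the plate median or of vehicle wells; lower values mean less growth of the strain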
Settings: growth OD

Measured: normalized growth

O=C(OC[C@H]1O[C@H](OC(=O)c2cc(O)c(O)c(OC(=O)c3cc(O)c(O)c(O)c3)c2)[C@H](OC(=O)c2cc(O)c(O)c(OC(=O)c3cc(O)c(O)c(O)c3)c2)[C@@H](OC(=O)c2cc(O)c(O)c(OC(=O)c3cc(O)c(O)c(O)c3)c2)[C@@H]1OC(=O)c1cc(O)c(O)c(OC(=O)c2cc(O)c(O)c(O)c2)c1)c1cc(O)c(O)c(OC(=O)c2cc(O)c(O)c(O)c2)c1
active: S. cerevisiae deletion strains, locus YJR075W, strain HOC1, hits give low values 0.104 | S. cerevisiae deletion strains, locus YKL009W, strain mrt4, hits give low values 0.125 | S. cerevisiae deletion strains, locus YKL068W, hits give low values 0.082 | S. cerevisiae deletion strains, locus YKL085W, strain MDH1 (second series), hits give low values 0.0765 | S. cerevisiae deletion strains, locus YKL085W, strain MDH1, hits give low values 0.0765 | S. cerevisiae deletion strains, locus YKL160W, strain elf1, hits give low values 0.761 | S. cerevisiae deletion strains, locus YKL190W, strain CNB1, hits give low values 0.0756 | S. cerevisiae deletion strains, locus YKR001C, strain vps1, hits give low values 0.101 | S. cerevisiae deletion strains, locus YLL001W, strain dnm1, hits give low values 0.693 | S. cerevisiae deletion strains, locus YLL026W, hits give low values 0.689 | S. cerevisiae deletion strains, locus YLR027C, strain aat2, hits give low values 0.82 | S. cerevisiae deletion strains, locus YLR039C, strain RIC1, hits give low values 0.131 | S. cerevisiae deletion strains, locus YLR058C, strain SHM2, hits give low values 0.0679 | S. cerevisiae deletion strains, locus YLR102C, strain apc9, hits give low values 0.0965 | S. cerevisiae deletion strains, locus YLR221C, strain rsa3, hits give low values 0.785 | S. cerevisiae deletion strains, locus YLR258W, strain gsy2, hits give low values 0.807 | S. cerevisiae deletion strains, locus YLR262C, strain YPT6 (second series), hits give low values 0.596 | S. cerevisiae deletion strains, locus YLR262C, strain YPT6, hits give low values 0.149 | S. cerevisiae deletion strains, locus YLR268W, strain sec22, hits give low values 0.115 | S. cerevisiae deletion strains, locus YLR320W, strain mms22, hits give low values 0.777 | S. cerevisiae deletion strains, locus YLR330W, strain CHS5, hits give low values 0.0805 | S. cerevisiae deletion strains, locus YLR342W, strain FKS1 (second series), hits give low values 0.119 | S. cerevisiae deletion strains, locus YLR342W, strain FKS1, hits give low values 0.662 | S. cerevisiae deletion strains, locus YLR357W, strain rsc2, hits give low values 0.656 | S. cerevisiae deletion strains, locus YLR370C, strain arc18, hits give low values 0.334 | S. cerevisiae deletion strains, locus YLR371W, strain rom2, hits give low values 0.0958 | S. cerevisiae deletion strains, locus YLR384C, strain iki3, hits give low values 0.784 | S. cerevisiae deletion strains, locus YLR418C, strain cdc73, hits give low values 0.159 | S. cerevisiae deletion strains, locus YML016C, strain PPZ1, hits give low values 0.0844 | S. cerevisiae deletion strains, locus YML032C, strain rad52, hits give low values 0.103 | S. cerevisiae deletion strains, locus YML120C, strain ndi1, hits give low values 0.617 | S. cerevisiae deletion strains, locus YML124C, strain tub3, hits give low values 0.0933 | S. cerevisiae deletion strains, locus YMR058W, strain fet3, hits give low values 0.901 | S. cerevisiae deletion strains, locus YMR078C, strain ctf18, hits give low values 0.106 | S. cerevisiae deletion strains, locus YMR129W, hits give low values 0.921 | S. cerevisiae deletion strains, locus YMR205C, strain PFK2, hits give low values 0.721 | S. cerevisiae deletion strains, locus YMR223W, strain ubp8, hits give low values 0.0998 | S. cerevisiae deletion strains, locus YMR231W, strain pep5, hits give low values 0.148 | S. cerevisiae deletion strains, locus YMR263W, strain SAP30, hits give low values 0.0929 | S. cerevisiae deletion strains, locus YMR307W, strain GAS1, hits give low values 0.175 | S. cerevisiae deletion strains, locus YNL067W, strain RPL9B, hits give low values 0.0835 | S. cerevisiae deletion strains, locus YNL071W, strain lat1, hits give low values 0.88 | S. cerevisiae deletion strains, locus YNL128W, strain TEP1, hits give low values 0.0962 | S. cerevisiae deletion strains, locus YNL153C, strain GIM3, hits give low values 0.086 | S. cerevisiae deletion strains, locus YNL209W, strain ssb2, hits give low values 0.363 | S. cerevisiae deletion strains, locus YNL233W, strain BNI4, hits give low values 0.0934 | S. cerevisiae deletion strains, locus YNL250W, strain rad50, hits give low values 0.0969 | S. cerevisiae deletion strains, locus YNL271C, strain bni1, hits give low values 0.0916 | S. cerevisiae deletion strains, locus YNL298W, strain CLA4, hits give low values 0.0929 | S. cerevisiae deletion strains, locus YNL307C, strain MCK1, hits give low values 0.102 | S. cerevisiae deletion strains, locus YNL322C, strain KRE1 (second series), hits give low values 0.853 | S. cerevisiae deletion strains, locus YNL322C, strain KRE1, hits give low values 0.0735 | S. cerevisiae deletion strains, locus YNR052C, strain pop2, hits give low values 0.0934 | S. cerevisiae deletion strains, locus YOL006C, strain TOP1, hits give low values 0.155 | S. cerevisiae deletion strains, locus YOL147C, strain pex11, hits give low values 0.0861 | S. cerevisiae deletion strains, locus YOR001W, strain rrp6, hits give low values 0.663 | S. cerevisiae deletion strains, locus YOR061W, strain CKA2, hits give low values 0.065 | S. cerevisiae deletion strains, locus YOR069W, strain VPS5, hits give low values 0.0788 | S. cerevisiae deletion strains, locus YOR070C, strain gyp1, hits give low values 0.404 | S. cerevisiae deletion strains, locus YOR080W, strain dia2, hits give low values 0.349 | S. cerevisiae deletion strains, locus YOR083W, strain WHI5, hits give low values 0.695 | S. cerevisiae deletion strains, locus YOR106W, strain vam3, hits give low values 0.425 | S. cerevisiae deletion strains, locus YOR136W, strain idh2, hits give low values 0.108 | S. cerevisiae deletion strains, locus YOR144C, strain elg1, hits give low values 0.0856 | S. cerevisiae deletion strains, locus YOR184W, strain ser1, hits give low values 0.124 | S. cerevisiae deletion strains, locus YOR265W, strain rbl2, hits give low values 0.845 | S. cerevisiae deletion strains, locus YOR270C, strain vph1, hits give low values 0.438 | S. cerevisiae deletion strains, locus YOR290C, strain snf2, hits give low values 0.169 | S. cerevisiae deletion strains, locus YOR316C, strain cot1, hits give low values 0.0869 | S. cerevisiae deletion strains, locus YPL051W, strain arl3, hits give low values 0.565 | S. cerevisiae deletion strains, locus YPL055C, strain LGE1, hits give low values 0.103 | S. cerevisiae deletion strains, locus YPL078C, strain atp4, hits give low values 0.582 | S. cerevisiae deletion strains, locus YPL106C, strain sse1, hits give low values 0.829 | S. cerevisiae deletion strains, locus YPL240C, strain hsp82, hits give low values 0.889 | S. cerevisiae deletion strains, locus YPL241C, strain CIN2, hits give low values 0.0787 | S. cerevisiae deletion strains, locus YPR119W, strain clb2, hits give low values 0.0923 | S. cerevisiae deletion strains, locus YPR141C, strain kar3, hits give low values 0.096 | S. cerevisiae deletion strains, locus YPR163C, strain tif3, hits give low values 0.102 | S. cerevisiae deletion strains, locus YPR167C, strain met16, hits give low values 0.0927 | S. cerevisiae deletion strains, strain wtn01, hits give low values 0.0926 | S. cerevisiae strains, strain wild type, hits give low values 0.0831
inactive: S. cerevisiae deletion strains, locus YKR026C, strain gcn3, hits give low values 1.03 | S. cerevisiae deletion strains, locus YKR091W, strain srl3, hits give low values 0.968 | S. cerevisiae deletion strains, locus YLL041C, strain sdh2, hits give low values 0.951 | S. cerevisiae deletion strains, locus YLR113W, strain HOG1, hits give low values 1.08 | S. cerevisiae deletion strains, locus YMR125W, strain sto1, hits give low values 1.04 | S. cerevisiae deletion strains, locus YNL183C, strain NPR1, hits give low values 0.988 | S. cerevisiae deletion strains, locus YNL248C, strain rpa49, hits give low values 0.922 | S. cerevisiae deletion strains, locus YNR049C, strain mso1, hits give low values 0.944 | S. cerevisiae deletion strains, locus YOL012C, strain htz1 0.275 | S. cerevisiae deletion strains, locus YOR231W, strain MKK1, hits give low values 1.04 | S. cerevisiae deletion strains, locus YPL256C, strain CLN2, hits give low values 1.14
